# Experimental data reported in the OligoGym collection.
# Molecular target: ENTHD1
# Assay: pooled miR-30 sensor sort-seq; sequence = guide strand
# Settings: shRNA
# Further: reference of the scale not given here.
row,Sequence,sensor-assay potency score (higher = more potent)
1,TAGAAAACAATATAGAGTGGGA,0.012
2,TTGTGAACTATTCAGACTCATG,-1.36
3,TATACTTCTTCTCTGAAGCAGA,-0.435
4,TACTTGACCAACATGCTGGTAA,0.494
5,TTTTATTATGTAACCTTCCAAA,-1.23
6,TATTTGTAAAGATACCATCTGA,-0.616
7,TTTAACTCCTAACACTAGCATC,-1.32
8,TTATCATCCATCTGAATGCTGG,-0.718
9,TTACAATCTCCTTCACTCGGTC,0.0777

# Molecular target: ENTPD8
# Assay: as above
# Settings: shRNA
row,Sequence,sensor-assay potency score (higher = more potent)
1,TAGCCGCTGAGGTAGCACGGGT,-0.869
2,TTGCCTGTCCCTTCAACTGTGA,-0.84
3,TAGTTGACAGTGATCCAACCAA,0.0426
4,TCAACTGTGAGGTTCTGGGGGA,0.228
5,TCAGCATCTGGTCCCGTCCAAA,-1.74
6,TAGCTGTGAGTGTAGACGCTGT,0.245
7,TAGACGCTGTAGTCGGAGCCGT,-0.675
8,TCAAACACGATCCCAAACTTGA,-0.982
9,TAGTCGGAGCCGTAGAGGCGAA,-1.54
10,TTCAACTGTGAGGTTCTGGGGG,0.121
11,TTGACCAGCGTCCCCAAGCCGT,-1.42

# Molecular target: EPAS1
# Assay: as above
# Settings: shRNA
row,Sequence,sensor-assay potency score (higher = more potent)
1,TTAGAAGTCATTGAAGGTGGGG,0.712
2,TAGAAGTCATTGAAGGTGGGGA,0.421
3,TTGCTCTTCATACTCCAGCTGT,-0.454
4,TTCATGTCCATGCTGTGGCGGC,-0.685
5,TAGAACACCTCCGTCTCCTTGC,0.306
6,TTGAGGTTGACAGTACGGCCTC,-0.329
7,TTTTCTGACAGAAAGATCATGT,0.329
8,TCACACATGATGATGAGGCAGG,-0.0655
9,TTGAACAGGGATTCAGTCTGGT,0.262
10,TTTGGCAACAACAATAACGAGG,-0.434
11,TACAAGTTGTCCATCTGCTGGT,0.354
12,TTCACCTCACAGTCATATCTGG,-0.278
13,TTTAAGAACATTTCAGAACAGG,-0.533
14,TAGTTGACACACATGATGCACT,-0.913
15,TCTGTGGACATGTCTTTGCTTT,-0.503
16,TTAGCTGGAAGTCTTCCCCGTC,-0.236
17,TTCAGCTTCAGCTTGTTGGAGA,-0.377
18,TTTGTCATGGCACTGAAGCAGT,-0.635
19,TTGGGTGAACTTATCATTGGGT,0.697
20,TTGTGTGTTCGCAGGAAGCTGA,-0.595
